# Test results reported in the supplement of paper PMC8728848.
# The sample as a whole holds a higher share of the strongest signals than the screen did.
# How the values were obtained:
# Assay in all cases: glycan array binding signal (z-score within array); higher = stronger binding
# Details in all cases: glycan notation: IUPAC condensed, linker removed
# [1] = molecular target: Fuc(a1-2)Gal(b1-3)GalNAc
# How it was run: (§1)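 The Consortium for Functional Glycomics database supplied 3228 glycan arrays, of which those lacking an available protein sequence were dropped. The binding signal, a within-array Z-score, was averaged across arrays of the same protein sequence and across linkers. Negative scores can be read as non-binding.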
# [2] = molecular target: Fuc(a1-2)Gal(b1-3)GlcNAc
# How it was run: as §1
# [3] = molecular target: Fuc(a1-2)Gal(b1-3)[Fuc(a1-4)]GlcNAc(b1-2)Man(a1-3)[Fuc(a1-2)Gal(b1-3)[Fuc(a1-4)]GlcNAc(b1-2)Man(a1-3)]Man(b1-4)GlcNAc(b1-4)GlcNAc
# How it was run: as §1
# [4] = molecular target: Fuc(a1-2)Gal(b1-3)[Fuc(a1-4)]GlcNAc(b1-3)[Fuc(a1-3)[Gal(b1-4)]GlcNAc(b1-6)]Gal(b1-4)Glc
# How it was run: as §1
# [5] = molecular target: Fuc(a1-2)Gal(b1-4)Glc
# How it was run: as §1
# [6] = molecular target: Fuc(a1-2)Gal(b1-4)[Fuc(a1-3)]GlcNAc(b1-3)[Neu5Ac(a2-6)Gal(b1-4)GlcNAc(b1-6)]Gal(b1-4)Glc
# How it was run: as §1
# [7] = molecular target: Fuc(a1-2)Gal6S(b1-4)Glc6S
# How it was run: as §1
# [8] = molecular target: Fuc(a1-2)[Gal(a1-3)]Gal(b1-3)GalNAc(b1-3)Gal(a1-4)Gal(b1-4)Glc
# How it was run: as §1
# [9] = molecular target: Fuc(a1-2)[Gal(a1-4)]Gal(b1-4)GlcNAc
# How it was run: as §1
# [10] = molecular target: Fuc(a1-2)[GalNAc(a1-3)]Gal(b1-3)GlcNAc
# How it was run: as §1
# [11] = molecular target: Fuc(a1-2)[GalNAc(a1-3)]Gal(b1-4)GlcNAc
# How it was run: as §1
# [12] = molecular target: Fuc(a1-2)[GalNAc(a1-3)]Gal(b1-4)GlcNAc(b1-2)Man
# How it was run: as §1
# [13] = molecular target: Fuc(a1-3)[Gal(b1-4)]GlcNAc(b1-6)GalNAc
# How it was run: as §1
# [14] = molecular target: Fuc(a1-3)[Gal(b1-4)]GlcNAc6S
# How it was run: as §1
# [15] = molecular target: Gal(a1-3)Gal(b1-4)GlcNAc(b1-3)GalNAc
# How it was run: as §1
# [16] = molecular target: Gal(a1-3)Gal(b1-4)[Fuc(a1-3)]GlcNAc(b1-2)Man(a1-3)[Gal(a1-3)Gal(b1-4)[Fuc(a1-3)]GlcNAc(b1-2)Man(a1-6)]Man(b1-4)GlcNAc(b1-4)GlcNAc
# How it was run: as §1
# [17] = molecular target: Gal(a1-4)Gal(b1-4)Glc
# How it was run: as §1
# [18] = molecular target: Gal(b1-3)GlcNAc(b1-3)Gal(b1-4)Glc
# How it was run: as §1
# [19] = molecular target: Gal(b1-3)GlcNAc(b1-3)Gal(b1-4)[Fuc(a1-3)]GlcNAc(b1-6)[Gal(b1-3)GlcNAc(b1-3)]Gal(b1-4)Glc
# How it was run: as §1
# [20] = molecular target: Gal(b1-3)[Neu5Ac(a2-6)]GlcNAc(b1-4)Gal(b1-4)Glc
# How it was run: as §1
# [21] = molecular target: Gal(b1-4)GlcNAc(a1-6)Gal(b1-4)GlcNAc
# How it was run: as §1
# [22] = molecular target: Gal(b1-4)GlcNAc(b1-2)[Gal(b1-4)GlcNAc(b1-4)]Man(a1-3)[Gal(b1-4)GlcNAc(b1-2)Man(a1-6)]Man(b1-4)GlcNAc(b1-4)GlcNAc
# How it was run: as §1
# [23] = molecular target: Gal(b1-4)GlcNAc(b1-3)Gal(b1-4)GlcNAc(b1-2)Man(a1-3)[Gal(b1-4)GlcNAc(b1-3)Gal(b1-4)GlcNAc(b1-2)Man(a1-6)]Man(b1-4)GlcNAc(b1-4)GlcNAc
# How it was run: as §1
# [24] = molecular target: Gal(b1-4)GlcNAc(b1-3)Gal(b1-4)GlcNAc(b1-3)Gal(b1-4)GlcNAc(b1-2)Man(a1-3)[Gal(b1-4)GlcNAc(b1-3)Gal(b1-4)GlcNAc(b1-3)Gal(b1-4)GlcNAc(b1-2)Man(a1-6)]Man(b1-4)GlcNAc(b1-4)GlcNAc
# How it was run: as §1
# [25] = molecular target: Gal(b1-4)GlcNAc(b1-3)Gal(b1-4)GlcNAc(b1-3)Gal(b1-4)GlcNAc(b1-2)[Gal(b1-4)GlcNAc(b1-3)Gal(b1-4)GlcNAc(b1-3)Gal(b1-4)GlcNAc(b1-6)]Man(a1-6)[Gal(b1-4)GlcNAc(b1-3)Gal(b1-4)GlcNAc(b1-3)Gal(b1-4)GlcNAc(b1-2)Man(a1-3)]Man(b1-4)GlcNAc(b1-4)[Fuc(a1-6)]GlcNAc
# How it was run: as §1
# [26] = molecular target: Gal(b1-4)GlcNAc(b1-3)Gal(b1-4)GlcNAc(b1-3)Gal(b1-4)GlcNAc(b1-3)Gal(b1-4)GlcNAc(b1-2)[Gal(b1-4)GlcNAc(b1-3)Gal(b1-4)GlcNAc(b1-3)Gal(b1-4)GlcNAc(b1-3)Gal(b1-4)GlcNAc(b1-6)]Man(a1-6)[Gal(b1-4)GlcNAc(b1-3)Gal(b1-4)GlcNAc(b1-3)Gal(b1-4)GlcNAc(b1-3)Gal(b1-4)GlcNAc(b1-2)Man(a1-3)]Man(b1-4)GlcNAc(b1-4)[Fuc(a1-6)]GlcNAc
# How it was run: as §1
# [27] = molecular target: Gal(b1-4)GlcNAc(b1-3)Gal(b1-4)GlcNAc(b1-3)Gal(b1-4)GlcNAc(b1-3)Gal(b1-4)GlcNAc(b1-3)Gal(b1-4)GlcNAc(b1-2)[Gal(b1-4)GlcNAc(b1-3)Gal(b1-4)GlcNAc(b1-3)Gal(b1-4)GlcNAc(b1-3)Gal(b1-4)GlcNAc(b1-3)Gal(b1-4)GlcNAc(b1-6)]Man(a1-6)[Gal(b1-4)GlcNAc(b1-3)Gal(b1-4)GlcNAc(b1-3)Gal(b1-4)GlcNAc(b1-3)Gal(b1-4)GlcNAc(b1-3)Gal(b1-4)GlcNAc(b1-2)Man(a1-3)]Man(b1-4)GlcNAc(b1-4)[Fuc(a1-6)]GlcNAc
# How it was run: as §1
binder,measurement,setting,value
rCnSL-proA (Clitocybe nebularis) (protein) AAFFSLVVLLALLPFGIHASALPSTELTPRVNPNLPGPNDVFVGFRGTNNIVGAIYEKDGIKDTPLNNGADAEMGPGSYITDGLFTARIFASGSAGNNPGTTATVCKIYASGVQWRGAPKGYIPVAYFGNGPTAEQRRQTYLRTLGLPGTAIRFGNLNTNPGQGPTAPRQMVVPPGPLRSLLKASCFPAADTRLPQTLHYFEKRVDWNIITAADSQTWGH,glycan array binding signal (z-score),[1],-0.318
same,glycan array binding signal (z-score),[2],-0.622
same,glycan array binding signal (z-score),[3],6
same,glycan array binding signal (z-score),[4],-0.573
same,glycan array binding signal (z-score),[5],-0.272
same,glycan array binding signal (z-score),[6],-0.085
same,glycan array binding signal (z-score),[7],-0.281
same,glycan array binding signal (z-score),[8],-0.278
same,glycan array binding signal (z-score),[9],0.128
same,glycan array binding signal (z-score),[10],0.497
same,glycan array binding signal (z-score),[11],-0.387
same,glycan array binding signal (z-score),[12],-0.723
same,glycan array binding signal (z-score),[13],0.153
same,glycan array binding signal (z-score),[14],0.115
same,glycan array binding signal (z-score),[15],-0.161
same,glycan array binding signal (z-score),[16],3.75
same,glycan array binding signal (z-score),[17],-0.307
same,glycan array binding signal (z-score),[18],-0.329
same,glycan array binding signal (z-score),[19],0.293
same,glycan array binding signal (z-score),[20],-0.459
same,glycan array binding signal (z-score),[21],3.94
same,glycan array binding signal (z-score),[22],0.465
same,glycan array binding signal (z-score),[23],5.99
same,glycan array binding signal (z-score),[24],4.45
same,glycan array binding signal (z-score),[25],4.11
same,glycan array binding signal (z-score),[26],4.64
same,glycan array binding signal (z-score),[27],3.94
